Bioassay records: PubChem BioAssay, National Center for Advancing Translational Sciences (NCATS)
TSG101-PTAP inh – qHTS Assay for Iinhibitors of HIV-1 Budding by Blocking the Interaction of PTAP/TSG101 | Tumor susceptibility gene 101 protein (Homo sapiens), Q99816 | Fluorescence polarization, FITC-PTAP peptide / Tsg101 binding | Potency, µM (titrated, usually from 115 µM), inactives show at the top dose activity change, negative = inhibition, actives largely listed as inhibitors | 340,000 tested, under 10 active | AID 493005, 2010; active means well fitted inhibition curve with a large enough effect in the main read-out, with a control signal flat, not every such curve was filed as active; inconclusive means small, poorly fitted or top-dose-only effect, or effect the other way, or a change in a side signal; inactive means no such curve, though single readings can be large or run the other way; further: potency means the concentration at half of the fitted maximal effect; % of control where 0% means no effect
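Fluorescence polarization binding of Tsg101 binding domain (10 uM final) to FITC-labeled PTAP peptide (50 nM final) in HEPES pH 7.5 buffer with NaCl, Tween 20, EDTA, TCEP. Compounds added before peptide; binding 20 min at RT.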
TRHR PAM – qHTS for Small Molecule Agonists and Allosteric Enhancers of Human TRH Receptor: Primary Screen for Enhancers; Thyrotropin-releasing hormone receptor (Homo sapiens), P34981; TRHR cells, fluo-8 calcium fluorescence, EC20 TRH enhancement; enhancement, % at 2 µM; actives 0.66% (n = 360,000); AID 493056, 2011; in the data active means enhancement above about 30%; further: 0% is about no effect
Target sequence (P34981 whole entry, looked up): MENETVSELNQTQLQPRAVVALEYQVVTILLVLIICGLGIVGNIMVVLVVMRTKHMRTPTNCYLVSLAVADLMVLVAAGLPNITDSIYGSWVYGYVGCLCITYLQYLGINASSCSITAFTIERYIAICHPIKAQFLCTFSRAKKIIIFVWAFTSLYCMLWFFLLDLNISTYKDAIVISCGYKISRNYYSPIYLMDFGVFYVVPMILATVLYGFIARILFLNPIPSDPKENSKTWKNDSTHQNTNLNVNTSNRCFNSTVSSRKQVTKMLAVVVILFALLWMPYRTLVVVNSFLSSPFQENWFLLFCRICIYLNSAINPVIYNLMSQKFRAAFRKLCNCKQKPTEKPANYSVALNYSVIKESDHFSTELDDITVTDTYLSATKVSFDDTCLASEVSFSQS
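Enhancer read-out: after compound pinning and an initial kinetic agonist-mode read, an EC20 of TRH (10 nM final) was injected and fluo-8 calcium signal (Ex 480/Em 530) followed at 1 s/cycle for 100 cycles in TRHR-expressing cells.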
TRPML1 ag – qHTS for Agonists of the Human Mucolipin Transient Receptor Potential 1 (TRPML1). activation, % (test concentration not listed). TRPML1-expressing cells, Ca2+ dye fluorescence, FDSS. Mucolipin-1 (Homo sapiens), Q9GZU1. actives 0.12% (n = 410,000); in the data active means activation above about 50%; inconclusive means mostly about 30% to 49%; further: 0% is about no effect
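Kinetic FDSS Ca2+ read in Tet-induced TRPML1-DL cells (ABD Ca8 dye plus quencher, 45-90 min RT loading): baseline, then compound, then 110 s agonist window; EC80 agonist 54-4 at 4uM final added afterwards for a 110 s antagonist window.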
TRPML1 blocker – qHTS for Inhibitors of the Human Mucolipin Transient Receptor Potential 1 (TRPML1) | AID 624415, 2012 | activity change, negative = inhibition, % (test concentration not listed) | Mucolipin-1 (Homo sapiens), Q9GZU1 | TRPML1-inducible cells, Ca2+ dye fluorescence, FDSS; hits give low values; inhibition of EC80 agonist-evoked calcium signal | actives 0.02% (n = 390,000); in the data active means activity change below about -50%; inconclusive means between about -30% and that limit;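 further: stimulus is agonist 54-4 at its EC80 concentration; on the % scale 0 is the no-effect control and ±100 the full control effect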
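Calcium fluorescence in TRPML1-DL cells induced overnight with Tet: a 110 s read after compound pin addition, then a 110 s antagonist read after challenge with 54-4 at 4 uM final (EC80).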
TRHR agonist – qHTS for Small Molecule Agonists and Allosteric Enhancers of Human TRH Receptor: Primary Screen for Agonists | TRHR cells, calcium flux fluo-8, FDSS agonist mode | activation, % at 2 µM | actives 0.18% (n = 360,000) | AID 493084, 2011; in the data active means activation above about 30%; further: 0% is about no effect
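Read-out: compound-evoked intracellular calcium rise in TRHR cells, fluo-8 dye, kinetic FDSS fluorescence at 1 s/cycle following a 10-cycle baseline. Cells cultured overnight before dye loading (30 min–1.5 h, RT).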
* = called active by the depositor; u = inconclusive; x = no result given. Only some compounds are listed: those with a hit (about 0.81% of all), similar ones and a draw of the others.

SMILES | TSG101-PTAP inh | TRHR PAM | TRPML1 ag | TRPML1 blocker | TRHR agonist
C=C1C=C(C)n2ncc(C(=O)Nc3ccccc3C(=O)OC)c2N1 | x | x | -0.7 | x | x
O=C(C1=NN(c2ccccc2)C2C(=O)N(c3ccc(Cl)cc3)C(=O)C12)c1ccccc1 (configuration not stated) | u | -7.9 | 9.5 | -9.9 | -0.3
CC(C)(C)OC(=O)NCc1nnc(-c2cc3ccccc3[nH]2)o1 | x | 3.5 | x | x | 1.7
CCc1cc(/C(Cc2cscn2)=N\O)c(O)cc1O | -3.9% | 30.1* | -0.6 | -10.7 | 1.4
CCOc1ccc2c(c1)C(=NNC(=O)c1ccncc1)c1cc(OCC)ccc1-2 | -2.1% | 34.5* | -0.5 | 8.2 | -0.3
Nc1c(N=Nc2ccc([N+](=O)[O-])cc2)c(S(=O)(=O)O)cc2cc(S(=O)(=O)O)c(/C=C/c3ccccc3)c(O)c12 | x | x | -1.3 | x | x
Cc1nc(NCc2ccco2)c(C#N)c2c1COC(C)(C)C2 | -1.6% | -12.4 | -1.1 | -8.5 | 0.1
c1ccc2[nH]c(SCc3cn4cccnc4n3)nc2c1 | -0.5% | 34.1* | -0.1 | -22.0 | 0.4
Cc1ccccc1CN1[C@H]2CCCC[C@@H]2OCCS1(=O)=O | x | x | -1.0 | x | x
COC1=CC(=Cc2c(N)n3nc(CC(=O)N4CCOCC4)sc3nc2=O)C=C(OC)C1=O | u | 8.4 | 6.5 | -11.0 | -0.4
Cc1ccc(-c2nnc(-n3nc(C)cc3C)c3ccccc23)cc1 | -1.7% | 30.5* | -0.2 | 21.4 | -1.8
COc1ccccc1-c1ccc(/C=C2\C=CC(=O)O2)o1 | u | 4.2 | 84.3* | -16.7 | 73.0*
CCCCCCCn1ccc(=N)cc1 | -1.1% | 11.2 | 0.9 | 7.0 | 0.1
O=C(/C=C/c1ccc(F)cc1)NC(=S)N1CCOCC1 | 2.2% | 37.2* | -0.1 | -4.0 | -0.5
COc1ccc(N2CCN(C(c3ccccc3OC)c3nnnn3C3CCCC3)CC2)cc1 (configuration not stated) | -8.9% | -3.5 | 79.4* | u | -0.4
CCn1c(=O)c(C(=O)NNC(=O)c2ccccc2F)c(O)c2ccccc21 | -11.2% | -8.1 | 17.2 | -1.1 | 42.9*
O=C(C1=C[C@@H](c2csc3ccccc23)C[C@@H](OCc2ccc(CO)cc2)O1)N1CCN(Cc2ccc3c(c2)OCO3)CC1 | 2.0% | -1.5 | 1.6 | 21.2 | 0.6
COC(=O)C1[C@H]2SC(C)(C)C(C(=O)OC)N2C(=O)N1Cc1ccccc1 (some centres not stated) | x | x | -0.6 | x | x
COc1ccc2c(n1)Sc1nc3ccccc3nc1N2 | u | 9.5 | 82.2* | -7.3 | 90.3*
O=C(CSc1nnc(-c2cccc(Br)c2)o1)N1CCOCC1 | -3.7% | 31.2* | -0.2 | -2.1 | -1.1
O=C(C[n+]1ccccc1)Nc1c(Cl)cc(Cl)cc1Cl | -1.9% | 38.7* | -0.2 | -1.3 | -0.7
CCOc1ccc(N2CC(C(=O)Nc3ccc(S(=O)(=O)Nc4ncccn4)cc3)CC2=O)cc1 (configuration not stated) | -3.7% | 31.9* | -0.6 | -7.3 | 0.1
CC(C)NCC(O)c1ccc(O)c(O)c1 (configuration not stated) | -3.7% | 36.0* | -0.6 | 6.2 | -0.1
COc1cc(CCC(=O)OCC(=O)Nc2ccccc2C#N)cc(OC)c1OC | -6.5% | 33.6* | 1.4 | -22.2 | 0.4
O=C(COC(=O)c1cnccn1)c1ccc(C2CCCCC2)cc1 | -7.7% | 33.6* | 1.0 | 16.1 | -0.8
CCCCCCCCCCCCCCCC[n+]1ccc(C)c2ccccc21 | x | x | 0.1 | x | x
Cc1cc(C)c(N)c(C(=O)O)c1 | -6.8% | 37.7* | 0.0 | 5.8 | 1.1
COc1ccccc1C(=O)N1CCN(Cc2ccc3c(c2)OCO3)CC1 | 0.4% | 1.4 | -0.9 | 17.3 | 0.4
CCc1ccccc1N(C)C | x | x | -0.4 | x | x
